According to ChEMBL document CHEMBL4808148, “HDAC6 screening dataset using tau-based substrate in an enzymatic assay yields selective inhibitors and activators” (2021):
“And” between values parts separate entries of the source, which are not always exact repeats. Equal values may be shown once. About 390 (7%) of roughly 5,600 compounds showed an effect of 50% or more. The list comes from a sample in which strong results are over-represented; it also holds similar structures and randomly drawn compounds.

What follows are compounds tested against T1, Protein deacetylase HDAC6 (Homo sapiens) (UniProt Q9UBN7). Settings: at 10 µM.
T1 sequence (whole entry): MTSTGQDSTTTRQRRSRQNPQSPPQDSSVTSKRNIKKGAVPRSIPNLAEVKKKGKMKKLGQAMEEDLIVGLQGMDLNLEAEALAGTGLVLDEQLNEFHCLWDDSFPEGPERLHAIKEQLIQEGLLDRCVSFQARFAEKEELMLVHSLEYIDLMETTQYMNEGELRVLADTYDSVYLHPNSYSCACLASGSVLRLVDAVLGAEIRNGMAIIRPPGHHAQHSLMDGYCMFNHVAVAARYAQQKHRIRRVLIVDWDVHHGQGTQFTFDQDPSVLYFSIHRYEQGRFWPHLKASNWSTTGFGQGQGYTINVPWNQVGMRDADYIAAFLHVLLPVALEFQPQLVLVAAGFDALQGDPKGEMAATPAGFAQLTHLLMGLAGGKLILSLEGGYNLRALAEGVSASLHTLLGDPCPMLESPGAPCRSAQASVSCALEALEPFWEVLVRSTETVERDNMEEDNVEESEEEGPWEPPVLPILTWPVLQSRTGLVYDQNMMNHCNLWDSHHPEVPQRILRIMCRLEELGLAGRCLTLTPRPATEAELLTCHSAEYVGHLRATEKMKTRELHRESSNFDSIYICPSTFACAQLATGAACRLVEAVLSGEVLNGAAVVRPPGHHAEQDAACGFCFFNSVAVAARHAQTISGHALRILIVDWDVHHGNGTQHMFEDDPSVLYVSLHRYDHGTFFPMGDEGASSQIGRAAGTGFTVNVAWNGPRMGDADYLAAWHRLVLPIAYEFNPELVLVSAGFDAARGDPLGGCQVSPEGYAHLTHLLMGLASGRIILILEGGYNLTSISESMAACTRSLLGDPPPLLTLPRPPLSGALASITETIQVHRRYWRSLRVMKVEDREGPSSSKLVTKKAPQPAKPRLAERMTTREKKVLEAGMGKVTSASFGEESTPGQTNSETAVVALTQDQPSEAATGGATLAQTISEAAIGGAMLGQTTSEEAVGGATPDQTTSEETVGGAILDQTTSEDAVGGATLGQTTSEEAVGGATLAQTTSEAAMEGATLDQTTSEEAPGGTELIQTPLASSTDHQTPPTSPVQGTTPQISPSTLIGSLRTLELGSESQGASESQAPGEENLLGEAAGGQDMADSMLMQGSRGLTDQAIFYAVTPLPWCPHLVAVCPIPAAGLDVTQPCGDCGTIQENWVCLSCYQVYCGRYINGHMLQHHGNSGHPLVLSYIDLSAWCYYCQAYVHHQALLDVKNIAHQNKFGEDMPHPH

Structure (SMILES)	inhibition
O=C([O-])[C@H]1O[C@H](O)[C@H](O)[C@@H](O)[C@@H]1O.[Na+]	1.38%
O=c1c2ccccc2[se]n1-c1ccccc1	107%
CC(C)(C)C#Cc1cc(N(C(=O)[C@H]2CC[C@H](C)CC2)[C@H]2CC[C@@H](O)CC2)c(C(=O)O)s1	26.8%
Oc1ccc2ccccc2c1	57.1%
O=C(NO)c1cnc(N2CCN(S(=O)(=O)c3ccc4ccccc4c3)CC2)nc1	102%
C[C@H](N)Cc1c[nH]cn1	7.87%
O=C1N=C(N2CCOCC2)CN1c1ccc(Cl)cc1	8.65%
O=C(O[C@@H]1C[C@@H]2C[C@H]3C[C@H](C1)N2CC3=O)c1c[nH]c2ccccc12	61.3%
CN(C)/N=N/c1ccc(C(=O)O)cc1	26.9%
CC(C)OC(=O)N[C@H]1Cc2c(n(Cc3ccccn3)c3ccc(C#N)cc23)C1	-8.91%
O=c1[nH]c(CCl)nc2sc3c(c12)CCCC3	83.4%
COc1cccc2c1c(O)c(C(=O)N(C)c1ccc(C(F)(F)F)cc1)c(=O)n2C	-4.13%
O=c1cc(-c2ccc(O)c(O)c2)oc2cc(O)cc(O)c12	100%
Cc1ccc2c(c1)Cc1c(C(=O)NN3CCCCC3)nn(-c3ccc(Cl)cc3Cl)c1-2	1.48%
CC(C)(C)Nc1nc(Nc2ccc(C(N)=O)cc2)cc(N)c1C#N	26.8%
CCC1=C[C@@H]2CN3CCc4c([nH]c5ccccc45)[C@@](C(=O)OC)(C2)[C@@H]13	2.61%
N[C@@H](CSCCCO)C(=O)O	24.6%
Cn1cc(-c2cc(Oc3cc(F)c(NC(=O)C4(C(=O)Nc5ccccc5)CC4)cc3F)ccn2)cn1	13.7%
COc1ccc2nc3ccc(Cl)cc3c(SCCCN)c2c1	31.8%
Cn1cc(-c2ccc(F)c(C(F)(F)F)c2)nc1C1CCN(c2ncnc3[nH]ncc23)CC1	24%
CN1[C@@H]2C[C@@H](O)C[C@H]1[C@@H]1O[C@@H]12	91.4%
CC(C)(C)C(=O)OCC(=O)[C@H]1CC[C@H]2[C@@H]3CCC4=CC(=O)CC[C@]4(C)[C@H]3CC[C@]12C	23.8%
CCC(CC)C(c1ccc(Nc2nc3ccccc3s2)cc1)n1cncn1 (centres undefined)	11.9%
CC1=C(O)C(=O)[C@@H]2O[C@@H]2C1=O	-8.14%
O=C(CCCl)NCCc1ccccc1	11.9%
O=C(CO)[C@@H](O)[C@@H](O)[C@H](O)CO	3.04%

Structure (SMILES)	inhibition
CC1(C)OC(=O)C(OCC2CC2)=C1c1ccc(S(C)(=O)=O)cc1	-6.89%
CC(C(=O)O)c1ccc2c(c1)Cc1ccccc1-2 (centres undefined)	63.7%
c1ccc(-c2cnn3cc(-c4ccc(OCCN5CCOCC5)cc4)cnc23)cc1	92.3%
CN1C[C@@H]2CN(c3ccc(-c4ccccc4)nn3)C[C@@H]2C1	10.2%
CCCCN(CC)c1c([N+](=O)[O-])cc(C(F)(F)F)cc1[N+](=O)[O-]	10.6%
C[C@]12CCC(=O)C=C1CC[C@@H]1[C@@H]2[C@@H](O)C[C@]2(C)C(=O)CC[C@@H]12	-0.5%
Nc1nc(OCc2cc(Br)cs2)c2[nH]cnc2n1	65.4%
COC(=O)c1ccc2c(c1)nc(NC(=O)c1ccccc1)n2CCCc1ccccc1	-9.35%
O=C(O)c1ccc(-c2ccc3cc(C45CC6CC(CC(C6)C4)C5)c(O)cc3c2)cc1	-6.28%
Cc1ncc(C[n+]2csc(CCOP(=O)(O)OP(=O)(O)O)c2C)c(N)n1	37.8%
Nc1c(S(=O)(=O)O)cc(Nc2cccc3ccccc23)c2c1C(=O)c1ccccc1C2=O	30.6%
Cc1ccc(NC(=O)CCCCCC(=O)Nc2ccccc2N)cc1	-2.93%
CC1(C)CCC(C)(C)c2cc(Cn3cccn3)c(/C=C/c3ccc(C(=O)O)cc3)cc21	-7.51%
O=C(C(c1ccccc1)c1ccccc1)N1CCN(CC(O)COc2cccc3ncccc23)CC1 (centres undefined)	5.51%
CN/C(=N\S(=O)(=O)c1ccc(Cl)cc1)N1CC(c2ccccc2)C(c2ccc(Cl)cc2)=N1 (racemic)	9.02%
CN1C(=O)N(c2ccc(C#N)c(C(F)(F)F)c2)C(=O)[C@@]1(CO)c1ccccc1	16.8%
CCS(=O)(=O)N(Cc1cccnc1)c1cccc(-c2ccc(C#N)cc2)c1	17%
COc1ccc(S(=O)(=O)N2CCCN(S(=O)(=O)c3ccc(OC)c(OC)c3)CC2)cc1OC	5.48%
COc1ccc(N(C(=O)Oc2c(C)cccc2C)c2ccnc(Nc3ccc(N4CCN(C)CC4)cc3)n2)c(OC)c1	102%
C[C@]12CC[C@H]3[C@@H](CCC4=CC(=O)CC[C@@]43C)[C@@H]1CC[C@@H]2C(=O)CO	32.2%
CCOCCOc1ccccc1C(N)=O	5.9%
CCCN(CCC)C(=O)C(CCC(=O)OCCCN1CCN(CCOC(=O)Cc2c(C)n(C(=O)c3ccc(Cl)cc3)c3ccc(OC)cc23)CC1)NC(=O)c1ccccc1 (centres undefined)	-4.35%
CSCC[C@H](NC(=O)[C@H](Cc1ccccc1)NC(=O)CNC(=O)CNC(=O)[C@@H](N)Cc1ccc(O)cc1)C(=O)O	-7.67%
O=C(c1cn(Cc2cncn2Cc2ccc(Br)cc2)cc1-c1cccc2ccccc12)N1CCOCC1	-6.62%
NC(=O)c1cc[n+](CC2=C(C(=O)[O-])N3C(=O)[C@@H](NC(=O)Cc4cccs4)[C@H]3SC2)cc1	-9.58%
Nc1nc(=O)c2sc(=O)n([C@@H]3O[C@H](CO)[C@@H](O)[C@H]3O)c2[nH]1	7.72%

Structure (SMILES)	inhibition
Cn1c(C#N)ccc1-c1ccc2c(c1)C(C)(C)OC(=S)N2	12.5%
CCc1oc2ccccc2c1C(=O)c1ccc(OCC(=O)O)cc1	-6.7%
N=C(NCCC[C@H](N)C(=O)O)N[N+](=O)[O-]	104%
C[N+]1(CC2CC2)[C@@H]2C[C@@H](OC(=O)[C@H](CO)c3ccccc3)C[C@H]1[C@@H]1O[C@@H]12 (some centres undefined)	-9.14%
O=C(NCc1cccc(O)c1)Nc1nc(-c2ccncc2)cs1	3.24% and 13.9%
Cc1cccc(NC(=O)N[C@@H]2N=C(c3ccccc3)c3ccccc3N(C)C2=O)c1	10.7%
O=C(CCn1cnc2c(=O)[nH]cnc21)Nc1ccc(C(=O)O)cc1	11.5%
O=C(NC1(c2ccccc2)CC1)c1c(CN2CCC(N3CCCCC3)CC2)c(-c2cccc(C(F)(F)F)c2)nc2cc(Br)ccc12	35.2%
O=[N+]([O-])c1cc(Cl)ccc1S(=O)(=O)c1ccccc1	13.8%
Cc1cc2sc(NC(=O)Cc3ccccc3)nc2cc1Cl	19.7%
O=C(NCCN1CCC(n2c(=O)[nH]c3ccccc32)CC1)c1cc2cc(F)ccc2[nH]1	22.7%
CC(=O)N1CCC(NC(=O)c2ccc(F)cc2)CC1	13.7%
NC/C(=C/F)CCc1ccc(F)cc1	46.9%
CN1c2ccccc2C(NCCCCCCC(=O)O)c2ccc(Cl)cc2S1(=O)=O (centres undefined)	64.5%
c1ccc2c(c1)Nc1ccccc1S2	74.6%
Cc1c(F)cc(C(=O)NC2CC2)cc1-c1c(F)cn2c(C(C)(C)C)nnc2c1F	-2%
COc1ccccc1OC(=O)CNC(=O)Cc1ccc(C(=O)c2ccc(C)cc2)n1C	27.4%
COC(=O)/C=C/C(=O)OCCN1C(=O)CCC1=O	-0.93%
CC1(C)CC[C@]2(NC(=O)C(C)(F)F)CC[C@]3(C)C(C(=O)C=C4[C@@]5(C)C=C(C#N)C(=O)C(C)(C)[C@@H]5CC[C@]43C)C2C1 (some centres undefined)	19.7%
O=C1c2cc(Cl)ccc2OC2CCON12 (centres undefined)	8.29%
Oc1ccc(-c2nc3cc(O)cc(Br)c3o2)cc1	101%
C=C1C[C@@]2(O)O[C@@]3(C[C@H]2C(C)C)[C@@H](C)CC[C@@H]13	20.2%
CCC(=O)NO	83.8%
COC(=O)c1cc2c(C(F)(F)F)cc(-c3ccccc3)cc2n1O	16.7%
O=C1C(=Cc2cccnc2)C(=O)c2ccccc21	27.6%
CCOC(=O)Nc1ccc2c(c1)N(C(=O)CCN(CC)CC)c1ccccc1S2	14.5%

Structure (SMILES)	inhibition
O=C(c1ccc(OCCCc2c[nH]cn2)cc1)C1CC1	70.7%
CC[n+]1c(-c2ccccc2)c2cc(N)ccc2c2ccc(N)cc21	2.78%
CC(=O)Oc1ccccc1C(=O)Nc1ncc([N+](=O)[O-])s1	103%
CC1(C)CC[C@]2(C(=O)O)CC[C@]3(C)[C@H](C(=O)C=C4[C@@]5(C)C=C(C#N)C(=O)C(C)(C)[C@@H]5CC[C@]43C)[C@@H]2C1	11.2%
CCOC(=O)C(=O)Nc1cccc(OC)c1C(N)=O	24.8%
NC(=S)N/N=C/c1coc2ccccc2c1=O	54.7%
CN1CC[C@@]2(C)c3cc(O)ccc3N(C)[C@H]12	6.94%
CN(C)CCN1C(=O)c2cccc3cc(NC(N)=O)cc(c23)C1=O	-8.72%
NC(=O)OCCCc1ccccc1	15.1%
CC(=O)Nc1ccc(C(=O)NC(C)(C)C)cc1	9.15%
O=C(NOCCO)c1ccc2cncn2c1Nc1ccc(I)cc1F	1.39%
CC(C)c1cccc2c1OC(C(C)C)C(=S)N2CC(=O)O (centres undefined)	33%
CCOc1cc2ncc(C#N)c(Nc3ccc(F)c(Cl)c3)c2cc1NC(=O)/C=C/CN(C)C	36.7%
O=C(COc1cccc2c(=O)[nH]ccc12)c1ccccc1	65.9%
CC(C)OC(=O)Nc1cccc(Cl)c1	81%
CCCC[C@H](NC(C)=O)C(=O)N[C@H]1CC(=O)NCCCC[C@@H](C(=O)O)NC(=O)[C@H](Cc2c[nH]c3ccccc23)NC(=O)[C@H](CCCNC(=N)N)NC(=O)[C@@H](Cc2ccccc2)NC(=O)[C@H](Cc2c[nH]cn2)NC1=O	38.5%
Brc1ccc(NC2C3CC4CC(C3)CC2C4)cc1 (centres undefined)	5.83%
CCN(CC)CCCCC(NC(=O)c1ccc([N+](=O)[O-])cc1)c1ccccc1 (centres undefined)	-1.83%
C[C@]12CCC(=O)C[C@@H]1CC[C@@H]1[C@@H]2CC[C@]2(C)[C@@H](O)CC[C@@H]12	6.85%
CCNC1=Nc2ccc(Cl)cc2C(C)(c2ccccc2)O1 (centres undefined)	3.39%
COC1[C@@H](O)[C@@H](O)C(O)[C@H](O)[C@H]1O (some centres undefined)	-3.32%
O=C(O)c1cc(/N=N/c2ccc(O)c(C(=O)O)c2)ccc1O	98.2%
CC1(N2CCC(n3c([C@H]4CCCNC4)nc4ccccc43)CC2)CCCCCCC1	-2.41%
COC(=O)c1ccc(N2CCN(C)CC2)c(NC(=O)c2cccc(OC)c2)c1	5.02%
C[n+]1ccccc1CN=O	10.8%
CCN1CCN(Cc2ccc(C(=O)Nc3ccc(C)c(Oc4ccc5c(c4)CC(=O)N5)c3)cc2C(F)(F)F)CC1	42.8%
